# The antibiotic and cytotoxicity screens of Wong et al. (2023)
# About 1,500 (3.8%) of roughly 39,000 compounds were called active. Many of the other results were omitted from the sample, so actives are more common in it than they were.
# Tested on: HSkMC (human skeletal muscle cells)
# Test: cytotoxicity call (relative viability < 0.9)
# Settings: 10 µM
row,Structure (SMILES),cytotoxicity call
1,C[C@@H]1CCCCO[C@H](CN(C)C(=O)NC2CCCCC2)[C@H](C)CN([C@H](C)CO)C(=O)c2cc(NC(=O)c3ccncc3)ccc2O1,inactive
2,COc1ccc(CNC(=O)[C@H](c2ccc(C)cc2)N(Cc2cccs2)C(=O)c2ccc3c(c2)OCCO3)cc1,active
3,C[C@@H]1CN([C@H](C)CO)C(=O)c2cc(NC(=O)Nc3cccc4ccccc34)ccc2O[C@H]1CN(C)C(=O)Nc1cccc2ccccc12,inactive
4,CCCNC(=O)N(C)C[C@@H]1Oc2cc(C#Cc3cccc(F)c3)ccc2S(=O)(=O)N([C@@H](C)CO)C[C@@H]1C,inactive
5,Nc1ccccc1C(=O)N1CCOCC1,inactive
6,COc1ccc(CN(C)C[C@H]2Oc3ccc(NC(=O)Nc4ccc(C(F)(F)F)cc4)cc3CC(=O)N([C@@H](C)CO)C[C@H]2C)cc1,active
7,C[C@H](CO)N1C[C@H](C)[C@H](CN(C)Cc2ccccc2)Oc2ccc(NC(=O)Nc3ccc(C(F)(F)F)cc3)cc2CC1=O,active
8,C[C@@H]1CN([C@H](C)CO)C(=O)Cc2cc(NS(=O)(=O)c3ccc(Cl)cc3)ccc2O[C@H]1CN(C)Cc1ccc(C(F)(F)F)cc1,active
9,C[C@H]1CN([C@@H](C)CO)C(=O)Cc2cc(NC(=O)Nc3ccc(F)cc3)ccc2O[C@@H]1CN(C)Cc1ccc(Oc2ccccc2)cc1,inactive
10,C[C@@H]1CCCCO[C@@H](CN(C)S(C)(=O)=O)[C@@H](C)CN([C@@H](C)CO)C(=O)c2cc(NC(=O)CCCN(C)C)ccc2O1,inactive
11,C[C@H]1CN([C@@H](C)CO)C(=O)Cc2cc(NC(=O)C3CCCCC3)ccc2O[C@@H]1CN(C)Cc1ccc(Oc2ccccc2)cc1,inactive
12,C[C@@H]1CCCCO[C@H](CN(C)Cc2ccc3c(c2)OCO3)[C@H](C)CN([C@H](C)CO)C(=O)c2cc(NC(=O)Nc3ccc(C(F)(F)F)cc3)ccc2O1,active
13,Cc1cc([N+](=O)[O-])nn1CC(=O)N1CCOCC1,inactive
14,Cc1ccc(S(=O)(=O)Nc2ccc3c(c2)CC(=O)N([C@H](C)CO)C[C@H](C)[C@@H](CN(C)Cc2ccc(Cl)c(Cl)c2)O3)cc1,inactive
15,O=C(C[C@@H]1CC[C@H](NC(=O)Nc2ccc3c(c2)OCO3)[C@H](CO)O1)NCCCN1CCOCC1,inactive
16,CCCCc1oc2ccc(NS(C)(=O)=O)cc2c1C(=O)c1ccc(OCCCN(CCCC)CCCC)cc1,active
17,COc1ccc(NC(=O)Nc2ccc3c(c2)C(=O)N([C@H](C)CO)C[C@@H](C)[C@@H](CN(C)C(=O)NC(C)C)OCCCC[C@H](C)O3)cc1,inactive
18,C[C@@H]1CCCCO[C@H](CN(C)CC2CCCCC2)[C@H](C)CN([C@@H](C)CO)C(=O)c2cc(NC(=O)Nc3ccccc3)ccc2O1,inactive
19,NS(=O)(=O)OC[C@H]1C[C@@H](Nc2ccnc3cc(-c4cccc(SC(F)(F)F)c4)nn23)[C@H](O)[C@@H]1O,active
20,C[C@@H]1CN([C@H](C)CO)C(=O)CCCn2cc(nn2)CO[C@@H]1CN(C)S(=O)(=O)c1cccc(C#N)c1,inactive
21,COc1ccc(S(=O)(=O)N(C)C[C@H]2OCCCC[C@@H](C)Oc3ccc(NC(=O)Nc4ccc(C(F)(F)F)cc4)cc3C(=O)N([C@H](C)CO)C[C@H]2C)cc1,inactive

row,Structure (SMILES),cytotoxicity call
1,Cc1ccc(S(=O)(=O)Nc2ccc3c(c2)C(=O)N([C@@H](C)CO)C[C@H](C)[C@H](CN(C)Cc2ccc(C(F)(F)F)cc2)OCCCC[C@H](C)O3)cc1,inactive
2,O=C1OCC=C[C@H]2O[C@@]34C=CCN(Cn5nnc6ccccc65)C(=O)[C@H]3N(CCO)C(=O)[C@@H]4[C@@H]12,inactive
3,C=CC[C@@H](CC(=O)N[C@@H](CO)Cc1ccccc1)C(=O)N[C@@H](C)COC(=O)[C@@H](CC=C)CC(=O)OC(C)(C)C,inactive
4,C[C@@H]1CN([C@@H](C)CO)C(=O)c2c(c3ccccc3n2C)-c2ccccc2CO[C@@H]1CN(C)S(=O)(=O)c1ccc(C(F)(F)F)cc1,inactive
5,C[C@H]1CN([C@@H](C)CO)C(=O)Cc2cc(NC(=O)Nc3ccc(C(F)(F)F)cc3)ccc2O[C@@H]1CN(C)Cc1ccc(C(F)(F)F)cc1,active
6,COc1cc2nccc(Oc3ccc(NC(=O)C4(C(=O)Nc5ccc(F)cc5)CC4)cc3)c2cc1OC,active
7,C[C@@H]1CN([C@H](C)CO)C(=O)c2cc(NC(=O)Nc3ccccc3)ccc2O[C@@H]1CN(C)Cc1ccc(-c2ccccc2)cc1,inactive
8,COc1ccc(NC(=O)N(C)C[C@H]2OCCCC[C@@H](C)Oc3ccc(NC(=O)NC(C)C)cc3C(=O)N([C@H](C)CO)C[C@@H]2C)cc1,inactive
9,Nc1nonc1/C(=N/O)N1CCCCC1,inactive
10,CC(C)NC(=O)N(C)C[C@@H]1Oc2ccc(NS(=O)(=O)c3cccs3)cc2CC(=O)N([C@@H](C)CO)C[C@H]1C,inactive
11,CC(C)(O)CC(=O)NCCn1ccc2ncnc(Nc3ccc(Oc4cccc(C(F)(F)F)c4)c(Cl)c3)c21,inactive
12,C[C@@H]1CN([C@@H](C)CO)C(=O)c2cc(NC(=O)Cc3ccccc3)ccc2O[C@@H](C)CCCCO[C@@H]1CN(C)C(=O)Nc1ccccc1,inactive
13,COC(=O)CN1C(=O)COc2ccc(C)cc21,inactive
14,CCc1nc2ccc(C(=O)NCCOc3ccc(OC)cc3)cn2c1N(CC)Cc1cccc(Br)c1,inactive
15,C[C@@H]1CCCCO[C@@H](CN(C)Cc2ccc(Cl)c(Cl)c2)[C@H](C)CN([C@H](C)CO)C(=O)c2cc(NS(=O)(=O)c3ccc(Cl)cc3)ccc2O1,active
16,C[C@@H]1CCCCO[C@@H](CN(C)C(=O)Nc2ccccc2)[C@@H](C)CN([C@H](C)CO)C(=O)c2cc(NS(=O)(=O)c3ccccc3)ccc2O1,inactive
17,O=C(N[C@H]1C=C[C@H](CC(=O)N2CCOCC2)O[C@H]1CO)c1ccc2c(c1)OCO2,inactive
18,COc1ccc(NC(=O)Nc2ccc3c(c2)C(=O)N([C@@H](C)CO)C[C@H](C)[C@@H](CN(C)Cc2ccc(Cl)c(Cl)c2)OCCCC[C@@H](C)O3)cc1,inactive
19,COC(=O)CCCCCCC(=O)Nc1ccc(NC(=O)CCCC[P+](c2ccccc2)(c2ccccc2)c2ccccc2)cc1,inactive
20,COc1ccc(-c2oc3cc(O[C@@H]4O[C@@H](C)[C@H](O)[C@@H](O)[C@H]4O)cc(O)c3c(=O)c2O[C@@H]2O[C@H](CO)[C@@H](O)[C@H](O)[C@H]2O)cc1,inactive
21,C[C@H]1CN([C@@H](C)CO)C(=O)c2cc(C#CCN(C)C)cnc2O[C@@H]1CN(C)C(=O)c1cnccn1,inactive

row,Structure (SMILES),cytotoxicity call
1,C[C@H](CO)N1C[C@H](C)[C@H](CN(C)C(=O)Nc2ccc(F)cc2)OCCCC[C@H](C)Oc2ccc(NC(=O)Cc3ccccc3)cc2C1=O,inactive
2,COc1ccc(NC(=O)N(C)C[C@H]2OCCCC[C@@H](C)Oc3ccc(NS(=O)(=O)c4ccc(Cl)cc4)cc3C(=O)N([C@@H](C)CO)C[C@@H]2C)cc1,inactive
3,C[C@H]1CN([C@@H](C)CO)C(=O)Cc2cc(N(C)C)ccc2O[C@@H]1CN(C)S(=O)(=O)c1ccc(F)cc1,inactive
4,CC(C)NC(=O)N(C)C[C@H]1Oc2ccc(NC(=O)CCCN(C)C)cc2C(=O)N([C@H](C)CO)C[C@@H]1C,inactive
5,COc1ccc(S(=O)(=O)Nc2ccc3c(c2)CC(=O)N([C@@H](C)CO)C[C@H](C)[C@@H](CN(C)Cc2ccc(-c4ccccc4)cc2)O3)cc1,inactive
6,Cc1noc(C)c1NC(=O)Nc1ccc2c(c1)C(=O)N([C@H](C)CO)C[C@H](C)[C@@H](CN(C)C(=O)Nc1ccc3c(c1)OCO3)OCCCC[C@H](C)O2,inactive
7,C[C@H]1CN([C@@H](C)CO)C(=O)CCCn2cc(nn2)CO[C@H]1CN(C)C(=O)C1CC1,inactive
8,C[C@@H]1CN([C@@H](C)CO)C(=O)c2cc(NC(=O)Nc3ccc(F)cc3)ccc2O[C@@H](C)CCCCO[C@@H]1CN(C)S(=O)(=O)c1ccccc1,inactive
9,COc1ccc(NC(=O)Nc2ccc3c(c2)C(=O)N([C@H](C)CO)C[C@H](C)[C@@H](CN(C)C(=O)Nc2cccc4ccccc24)O3)cc1,inactive
10,COc1ccc(S(=O)(=O)N(C)C[C@@H]2Oc3ccc(NC(=O)Nc4cccc(C(F)(F)F)c4)cc3CC(=O)N([C@@H](C)CO)C[C@@H]2C)cc1Cl,active
11,C[C@H]1CN([C@@H](C)CO)C(=O)c2cccc(NC(=O)NC3CCCCC3)c2O[C@@H]1CN(C)C(=O)Nc1ccc(C(F)(F)F)cc1,inactive
12,C[C@@H]1CN([C@@H](C)CO)C(=O)c2cccc(NC(=O)Nc3ccccc3)c2O[C@@H]1CN(C)C(=O)Nc1ccc(C(F)(F)F)cc1,inactive
13,C[C@H](CO)N1C[C@H](C)[C@@H](CN(C)Cc2ccc(-c3ccccc3)cc2)Oc2ccc(NC(=O)Nc3ccccc3)cc2CC1=O,inactive
14,C[C@@H]1CCCCO[C@@H](CN(C)Cc2ccc3c(c2)OCO3)[C@H](C)CN([C@@H](C)CO)C(=O)c2cc(NC(=O)Nc3ccc(C(F)(F)F)cc3)ccc2O1,active
15,C[C@H](CO)N1C[C@H](C)[C@H](CN(C)C(=O)Nc2cccc3ccccc23)Oc2c(NS(=O)(=O)c3ccc(Cl)cc3)cccc2C1=O,inactive
16,C[C@@H]1CCCCO[C@@H](CN(C)Cc2ccc(Cl)c(Cl)c2)[C@@H](C)CN([C@@H](C)CO)C(=O)c2cc(NC(=O)Nc3ccc(F)cc3)ccc2O1,inactive
17,C[C@@H]1CN([C@H](C)CO)C(=O)Cc2cc(NC(=O)Nc3ccc(F)cc3)ccc2O[C@@H]1CN(C)Cc1ccc(-c2ccccc2)cc1,inactive
18,C[C@@H]1CCCCO[C@@H](CN(C)Cc2ccc3c(c2)OCO3)[C@H](C)CN([C@H](C)CO)C(=O)c2cc(NC(=O)Nc3cccc4ccccc34)ccc2O1,active
19,C[C@@H]1CN([C@@H](C)CO)C(=O)Cc2cc(NC(=O)C3CCCCC3)ccc2O[C@H]1CN(C)Cc1ccc(C(=O)Nc2ccccc2N)cc1,inactive
